For 63 compounds, cytotoxicity call results are on record in the antibiotic and cytotoxicity screens of Wong et al. (2023).

SMILES strings stand for the structures. Hit rate of the full screen: of about 39,000 compounds, about 3,300 (8.5%) were called active. The sample as a whole holds a higher share of actives than the screen did.

The experiment deals with HepG2. Nature of the experiment: cytotoxicity call (relative viability < 0.9). Particulars: 10 µM.
Take `C[C@@H]1CN([C@H](C)CO)C(=O)c2cc(-c3cncnc3)cnc2O[C@@H]1CN(C)C(=O)Nc1ccc2c(c1)OCO2`: the cytotoxicity call was “inactive”.
In the case of `C[C@H](CO)N1C[C@H](C)[C@@H](CN(C)C(=O)Nc2cccc(C(F)(F)F)c2)OCc2ccccc2-c2c(n(C)c3ccccc23)C1=O` it was “inactive”.
In the case of `C[C@@H]1CN([C@@H](C)CO)C(=O)c2c(c3ccccc3n2C)-c2ccccc2CO[C@@H]1CN(C)C(=O)NC1CCCCC1` it was “inactive”; in that of `Cc1ccccc1S(=O)(=O)N1C[C@H](O)COC[C@@H]2O[C@@H](CC(=O)N3CCC(Cc4ccccc4)CC3)CC[C@H]21`, “inactive”; in that of `C[C@H](CO)N1C[C@H](C)[C@H](CN(C)Cc2ccc(-c3ccccc3)cc2)Oc2ccc(NC(=O)C3CCCCC3)cc2C1=O`, “active”.
On to `COc1ccc(C(N)=O)cc1`, for which the cytotoxicity call was “inactive”.
The same measure for `CC(=O)O.Cc1c(-c2ccc(O)cc2)n(Cc2ccc(OCCN3CCCCCC3)cc2)c2ccc(O)cc12`: “active”; for `COc1ccc2c3c(n(c2c1)C)[C@@H](CO)N(C[C@]13CCN(CC1)Cc1ccccc1F)C(=O)Nc1ccc(cc1)F`: “active”.
In the case of `C[C@@H]1CCCCO[C@@H](CN(C)S(=O)(=O)c2cccs2)[C@@H](C)CN([C@H](C)CO)C(=O)c2cc(NC(=O)CCC(F)(F)F)ccc2O1` it was “inactive”; in that of `COc1ccc2c3c([nH]c2c1)[C@H](CO)N(Cc1ccncc1)C[C@]13CCN(CC1)Cc1ccc(cc1)-c1ccccn1`, “inactive”; in that of `C[C@H]1CN([C@@H](C)CO)C(=O)c2cc(C3=CCCC3)cnc2O[C@H]1CN(C)C(=O)Nc1ccc(C(F)(F)F)cc1`, “active”.
Regarding `C[C@@H]1CN([C@@H](C)CO)C(=O)c2cc(NS(=O)(=O)c3cccs3)ccc2O[C@@H](C)CCCCO[C@@H]1CN(C)C(=O)c1ccccc1`, the cytotoxicity call was “inactive”.
In the case of `O=C(CCCCCNC(=O)OCc1ccc(CO[C@H]2C[C@@H](C3CCCCC3)C=C(C(=O)N3CCN(Cc4ccccc4)CC3)O2)cc1)NO` it was “inactive”; in that of `COc1ccc(S(=O)(=O)N2C[C@@H](O)COC[C@@H]3O[C@H](CC(=O)NCc4ccc(Cl)c(Cl)c4)CC[C@H]32)cc1`, “inactive”; in that of `COc1ccc(NC(=O)Nc2ccc3c(c2)C(=O)N([C@H](C)CO)C[C@@H](C)[C@H](CN(C)C(=O)NC2CCCCC2)OCCCC[C@@H](C)O3)cc1`, “inactive”.
For `CCc1nc2ccc(C(=O)Nc3ccc(OC)c(OC)c3)cn2c1N(CC)Cc1cccc(Br)c1`, the cytotoxicity call is “inactive”.
In the case of `CC(=O)Oc1ccccc1C(=O)Nc1ccccc1`, the cytotoxicity call is “inactive”.
The same measure for `C[C@@H]1CCCCO[C@H](CN(C)C(=O)Nc2ccc(C(F)(F)F)cc2)[C@@H](C)CN([C@@H](C)CO)C(=O)c2cc(NC(=O)Nc3ccc(C(F)(F)F)cc3)ccc2O1`: “inactive”; for `C[C@@H]1CN([C@H](C)CO)C(=O)Cc2cc(NC(=O)C3CCCCC3)ccc2O[C@H]1CN(C)Cc1ccc(Cl)c(Cl)c1`: “inactive”.
In the case of `CCN1CCCC[C@@H]1C(=O)O` it was “inactive”; in that of `COC1C(=O)C2(C)C(OC)CC3OCC3(OC(C)=O)C2C(OC(=O)c2ccccc2)C2(O)CC(OC(=O)C(O)C(NC(=O)OC(C)(C)C)c3ccccc3)C(C)=C1C2(C)C` (stereo not drawn), “active”; in that of `CCOC(=O)c1nnn(-c2nonc2N)c1CN1CCSCC1`, “inactive”.
The same measure for `CCOc1ccc(-n2c([C@@H](C)N(Cc3cccnc3)C(=O)Cc3ccc(OC(F)(F)F)cc3)nc3ncccc3c2=O)cc1`: “inactive”.
In the case of `Nc1ncnc2c1ncn2[C@H]1O[C@@H](CO)[C@H](O)[C@@H]1S`, the cytotoxicity call is “inactive”.
The same measure for `COc1ccc(S(=O)(=O)N(C)C[C@H]2OCCCC[C@H](C)Oc3ccc(NC(=O)Nc4cccc5ccccc45)cc3C(=O)N([C@H](C)CO)C[C@@H]2C)cc1`: “inactive”.
As for `Cc1ccc(S(=O)(=O)Nc2ccc3c(c2)C(=O)N([C@@H](C)CO)C[C@@H](C)[C@H](CN(C)S(=O)(=O)c2ccc(C)cc2)OCCCC[C@@H](C)O3)cc1`, the cytotoxicity call is “active”.
The same measure for `COc1ccc(NC(=O)N(C)C[C@H]2Oc3ccc(NS(=O)(=O)c4cn(C)cn4)cc3CC(=O)N([C@H](C)CO)C[C@H]2C)cc1`: “inactive”.
The same measure for `Brc1cccc2ocnc12`: “inactive”; for `c1ccc2cc3nc4c(ccc5ccccc54)nc3cc2c1`: “inactive”.
Take `CNC(=O)C[C@H]1CC[C@H]2[C@@H](COC[C@@H](O)CN2C(=O)c2ccccn2)O1`: the cytotoxicity call is “inactive”.
In the case of `COc1ccc(S(=O)(=O)Nc2cccc3c2O[C@H](CN(C)C(=O)NC(C)C)[C@@H](C)CN([C@H](C)CO)C3=O)cc1` it was “inactive”; in that of `CC(C)CC#Cc1ccc2c(c1)O[C@@H](CN(C)CC1CCOCC1)[C@H](C)CN([C@@H](C)CO)S2(=O)=O`, “active”; in that of `COc1ccc(S(=O)(=O)Nc2ccc3c(c2)CC(=O)N([C@@H](C)CO)C[C@H](C)[C@@H](CN(C)S(=O)(=O)c2cccs2)O3)cc1`, “inactive”.
Take `C[C@@H]1CCCCO[C@@H](CN(C)CC2CCCCC2)[C@@H](C)CN([C@@H](C)CO)C(=O)c2cc(N(C)C)ccc2O1`: the cytotoxicity call was “inactive”.
The same measure for `COc1cccc(-c2ccc3c(c2)O[C@@H](CN(C)C(=O)C2CC2)[C@H](C)CN([C@@H](C)CO)S3(=O)=O)c1`: “inactive”.
In the case of `C[C@H](CO)N1C[C@H](C)[C@@H](CN(C)Cc2ccc(Cl)c(Cl)c2)Oc2ccc(NC(=O)Nc3ccccc3)cc2CC1=O` it was “inactive”.
In the case of `C[C@@H]1CCCCO[C@H](CN(C)C(=O)CCCN(C)C)[C@@H](C)CN([C@H](C)CO)C(=O)c2cc(NC(=O)Nc3ccc(F)cc3)ccc2O1` it was “inactive”.
Turning to `O=C(O)C=CC=Cc1ccccc1`, the cytotoxicity call is “inactive”.
`CCNC(=O)C[C@@H]1CC[C@H](NC(=O)C2CCOCC2)[C@H](CO)O1`: the cytotoxicity call was “inactive”.
In the case of `CN(C)CC(=O)N[C@H]1CC[C@H](CCNC(=O)C2CCC2)O[C@H]1CO` it was “inactive”; in that of `CNC(C)C1CCC(N)C(OC2C(N)CC(N)C(OC3OCC(C)(O)C(NC)C3O)C2O)O1.O=S(=O)(O)O` (stereo not drawn), “active”.
In the case of `C[C@@H]1CN([C@H](C)CO)C(=O)CCCn2cc(nn2)CO[C@H]1CN(C)Cc1cccc2c1OCCCO2`, the cytotoxicity call is “inactive”.
On to `C[C@H]1CCCCO[C@@H](CN(C)C(=O)Nc2ccc3c(c2)OCO3)[C@@H](C)CN([C@@H](C)CO)C(=O)c2cc(NS(=O)(=O)c3ccc(F)cc3)ccc2O1`, for which the cytotoxicity call was “inactive”.
For the compound `C[C@H]1CN([C@@H](C)CO)C(=O)Cc2cc(NC(=O)Cc3cn(C)c4ccccc34)ccc2O[C@H]1CN(C)C(=O)Nc1ccc(C(F)(F)F)cc1`, the cytotoxicity call is “inactive”.
The same measure for `Cc1cc(CCC[C@H](CC(=O)NO)C(=O)N[C@H](C(=O)N[C@H](C)c2ccccc2)C(C)(C)C)ccc1-c1ccccc1`: “active”; for `C[C@@H]1CN([C@H](C)CO)C(=O)c2cc(NC(=O)Nc3ccc(F)cc3)ccc2O[C@@H]1CN(C)Cc1ccc(C(F)(F)F)cc1`: “inactive”; for `Cc1noc(C)c1NC(=O)N(C)C[C@H]1OCCCC[C@H](C)Oc2ccc(NS(=O)(=O)c3ccccc3)cc2C(=O)N([C@@H](C)CO)C[C@H]1C`: “inactive”.
In the case of `O=C(CCCCCCC(=O)Nc1ccc([C@H]2O[C@@H](CSc3ccncc3)C[C@H](c3ccccc3)O2)cc1)NO` it was “inactive”; in that of `C#CCN(O[C@@H](/C=C/[C@@H](O)Cc1ccccc1)C1CC1)[C@@H](Cc1ccc(-n2cc(COc3ccccc3/C=C(C)/C=C/C(=O)NO)nn2)cc1)C(=O)OC`, “inactive”.
The same measure for `CCOc1ccc2nc(S(N)(=O)=O)sc2c1`: “inactive”; for `C[C@H]1CN([C@@H](C)CO)S(=O)(=O)c2ccc(C#Cc3ccncc3)cc2O[C@@H]1CN(C)C(=O)c1ccncc1`: “active”; for `O=C(/C=N/O)Nc1ccccc1C(=O)O`: “inactive”.
In the case of `C[C@@H]1CCCCO[C@H](CN(C)Cc2ccc(Cl)c(Cl)c2)[C@@H](C)CN([C@@H](C)CO)C(=O)c2cc(NS(C)(=O)=O)ccc2O1`, the cytotoxicity call was “inactive”.
The same measure for `CCOC(=O)c1snc2c(=O)nc[nH]c12`: “inactive”; for `C[C@@H]1CCCCO[C@H](CN(C)C(=O)Nc2cccc3ccccc23)[C@@H](C)CN([C@H](C)CO)C(=O)c2cc(NS(=O)(=O)c3cccs3)ccc2O1`: “inactive”; for `C[C@@H]1CN([C@@H](C)CO)C(=O)c2cccc(NC(=O)c3ccc(-c4nccs4)cc3)c2O[C@@H]1CN(C)Cc1ccc(-c2ccccc2)cc1`: “active”.
In the case of `C[C@@H]1CN([C@H](C)CO)C(=O)c2cc(NS(C)(=O)=O)ccc2O[C@H]1CN(C)Cc1ccc(C(=O)Nc2ccccc2N)cc1` it was “inactive”; in that of `COc1ccc2c3c(n(c2c1)C)[C@@H](CO)N(C[C@]13CN(C1)C(=O)c1ccncc1)C(=O)C1CCCCC1`, “inactive”.
The same measure for `Cc1noc(C)c1S(=O)(=O)Nc1ccc2c(c1)C(=O)N([C@@H](C)CO)C[C@@H](C)[C@H](CN(C)C(=O)Nc1cccc3ccccc13)OCCCC[C@H](C)O2`: “inactive”; for `CC(C)(C)OC(=O)C[C@H]1C/C=C/CC[C@H](Cc2ccc(F)cc2)C(=O)O[C@H](c2ccccc2)CNC1=O`: “inactive”; for `C[C@@H]1CN([C@@H](C)CO)C(=O)c2ccccc2-c2ccccc2CO[C@@H]1CN(C)C(=O)Nc1cccc(Cl)c1Cl`: “inactive”.
With `CN1CCN(C(=O)C[C@@H]2C=C[C@@H](NC(=O)Cc3ccccn3)[C@H](CO)O2)CC1`, the cytotoxicity call is “inactive”.
In the case of `CCOC(=O)[C@H](Cc1c[nH]c2ccccc12)NC(=O)Cn1cc(CN2C(=O)COC[C@H]2c2ccccc2)nn1` it was “active”.
